Measurements from PubChem BioAssay AID1851 (National Center for Advancing Translational Sciences (NCATS), 2009).
About 5,100 (32%) of roughly 16,000 compounds were called active. Roughly 25% stayed inconclusive and do not appear here. The call rests on the fitted dose curve; in most records, active means well fitted curve in the direction sought with a large enough effect; inconclusive means small, poorly fitted or top-dose-only effect, or effect the other way; inactive means no such curve, though single readings can be large or run the other way. The list shows a part of the results.

Molecular target: Cytochrome P450 3A4 (Homo sapiens) (UniProt P08684)
Sequence (P08684 whole entry, looked up): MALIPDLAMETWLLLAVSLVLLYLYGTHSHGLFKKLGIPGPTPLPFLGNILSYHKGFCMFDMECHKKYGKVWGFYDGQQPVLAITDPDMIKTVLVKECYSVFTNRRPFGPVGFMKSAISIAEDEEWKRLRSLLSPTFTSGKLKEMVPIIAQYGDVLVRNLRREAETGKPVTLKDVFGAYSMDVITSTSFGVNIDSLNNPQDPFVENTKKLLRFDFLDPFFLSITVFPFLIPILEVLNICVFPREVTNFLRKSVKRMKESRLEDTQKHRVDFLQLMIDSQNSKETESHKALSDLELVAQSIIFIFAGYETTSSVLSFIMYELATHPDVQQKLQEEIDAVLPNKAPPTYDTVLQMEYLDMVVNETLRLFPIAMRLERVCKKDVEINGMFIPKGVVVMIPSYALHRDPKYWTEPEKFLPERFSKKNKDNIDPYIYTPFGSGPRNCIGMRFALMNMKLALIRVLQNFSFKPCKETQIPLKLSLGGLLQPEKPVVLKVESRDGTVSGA
Test: Cytochrome panel assay with activity outcomes
Conditions: recombinant CYP, pro-luciferin dealkylation, luminescence, p450-cyp3a4; series mostly up to 57.1 µM; activity, negative = inhibition: at the top concentration
On the % scale 0 is the no-effect control and ±100 the full control effect.

activity, negative = inhibition, inactive:
CC(C)(C)CNCCO -3.67% [at 11.4 µM], CC1(C)OC[C@@H]2O[C@H](n3cnc4c(N)nc(Cl)nc43)[C@@H](OS(C)(=O)=O)[C@@H]2O1 -4.98% [at 11.4 µM], COc1cccc(C2C3(C#N)C(N)=NC(OC)(OC)C23C#N)c1 (configuration not stated) -16.8% [at 2.29 µM], O=C(O)Cc1cc(Cl)ccc1O -2.24% [at 11.4 µM], CO[C@H]1C=CO[C@]2(C)Oc3c(C)c(O)c4c(O)c(c5c(c4c3C2=O)NC2(CCN(CC(C)C)CC2)N=5)=NC(=O)C(C)=CC=C[C@@H](C)[C@@H](O)[C@@H](C)[C@@H](O)[C@@H](C)[C@@H](OC(C)=O)[C@@H]1C -16.2% [at 25.6 µM], O=C(Cn1cc(C(F)(F)F)ccc1=O)N1CCN(S(=O)(=O)c2ccccc2)CC1 -26.5% [at 11.4 µM], N=C(N)C(N=Nc1ccccc1)C(=N)N (configuration not stated) -1.93% [at 11.4 µM], O=C(N/N=C/c1ccco1)c1ccc(Br)o1 -15.3%, CCOC(=O)N1CCN(c2nc(-c3ccco3)cc(C(F)(F)F)n2)CC1 -18%, COc1ccc(NC(=O)OC(C)C)cc1 -9.73% [at 2.29 µM], CN(C)S(=O)(=O)Oc1cccc(C(=O)Nc2ccccc2Cl)c1 -12.3% [at 11.4 µM], COCC(=O)N1CCC2(CC1)CN(Cc1ccc(C#N)cc1)C2 7.5%, N[C@H](C(=O)O)[C@@H](O)c1cnc[nH]1 -12.3% [at 11.4 µM], CC(C)(C)C1CCc2c(C(=O)N/N=C/c3cccs3)csc2C1 (configuration not stated) 5.34% [at 2.29 µM], CCN1CCCC1CNC(=O)C(=O)Nc1ccccc1OC (configuration not stated) -20.6%, COc1ccc(CCC(C)NC2C3CC4CC(C3)CC2C4)cc1 (configuration not stated) -2.79% [at 2.29 µM], c1ccc2c(c1)C(=Nc1ccc(N=C3c4ccccc4-c4ccccc43)cc1)c1ccccc1-2 -5.03% [at 11.4 µM], CC(=O)C[C@H](O)[C@@H](NC(=O)OC(C)(C)C)C(C)C -26.2% [at 11.4 µM], CC(C)c1ccc(C2C(C#N)=C(N)N3C(=C2C#N)Sc2ccccc23)cc1 (configuration not stated) 15.8%, CCN(CC)C(=O)CSc1nnc(-c2ccco2)n1N -0.344%, O=C(CCC(=O)c1cccs1)OCC(=O)N1CCN(C(=O)c2ccco2)CC1 -6.6% [at 2.29 µM], O=C(O)/C=C\C(=O)Nc1cccc2c1-c1ccccc1C2=O -10.9% [at 11.4 µM], O=C1[C@H]2[C@H]3[C@H](O)[C@H](O)C/C(=N/OC[C@@H](O)COCc4ccco4)[C@H]3CC[C@@H]2C(=O)N1C[C@@H]1CCCO1 -13.4% [at 11.4 µM], O=C(O)[C@H]1C[C@@H](CP(=O)(O)O)CCN1 8.39%, Cc1ccc(C(=O)N/N=C/c2ccc(S(=O)(=O)O)o2)c(Cl)c1 8.51%, Cc1noc(C)c1-c1ccc2ncnc(NC3CCNCC3)c2c1 -15.9%, COc1ccc(CCC(C)Nc2cccc(F)c2)cc1 (configuration not stated) 18.9%, CC(=O)c1c(C(C)=O)c(C)n(NC(=O)c2ccccc2Cl)c1C 17.3%, O=C1CCCC=C1[C@@H](O)C1CCCCC1 -18.7% [at 11.4 µM], NC1=NC2(CCCCC2)N=C(Nc2ccc(F)cc2F)N1 -29.4%, COc1ccc(C(=O)Nc2cc(C(C)=O)c(/C=C/N(C)C)oc2=O)cc1 -28.9%, Clc1ccccc1-c1ccc2ncnc(NC3CCNCC3)c2c1 -21.5%, Cc1ccccc1N1CCN(C(=O)c2ccccc2NC(=O)/C=C\C(=O)O)CC1 -14.2%, CS(=O)(=O)N1CCC2(CC1)CN(c1cccc(-c3ccccc3)c1)C2 -29.8%, CCCCN(C(=O)NC(=O)Nc1ccccc1OCC)S(C)(=O)=O -18.4%, Cc1cc(Cl)ccc1OC(C)C(=O)Nc1ccc(S(=O)(=O)Nc2cnc3ccccc3n2)cc1 (configuration not stated) -1.77% [at 2.29 µM], c1cc(NNc2cccc(-c3nn[nH]n3)c2)cc(-c2nn[nH]n2)c1 -11.1% [at 11.4 µM], N#C/C(=C(\O)C(=O)O)c1ccc(-c2cccc3ccccc23)cc1 -22% [at 11.4 µM], CCOc1nnc(C)c2c(C)n(-c3ccc(Cl)cc3)nc12 -23.4%, O=C1Oc2ccccc2C2(O)C3CCCCCC3C12 (configuration not stated) -27.4% [at 11.4 µM], Nc1nc(-c2cccc([N+](=O)[O-])c2)cc(-c2cc(-c3cccc([N+](=O)[O-])c3)nc(N)n2)n1 -1.01% [at 11.4 µM], C=CCNC(=S)N1CCN(c2ncc3c(=O)c(C(=O)O)cn(CC)c3n2)CC1 2.96%, COCCn1c(=O)c(-c2cccc(C#N)c2)nc2cnc(N3CCOCC3)nc21 -1.34%, CC(C)Cn1c(-c2nn(C)cc2Cl)n[nH]c1=S -22%, Cc1cccc2c1Oc1ccccc1[C@@H]2NC(=O)c1ccc([N+](=O)[O-])cc1 -14% [at 11.4 µM], COc1cc(CC(=O)O)c(C(C)=O)cc1OC 18.7%, CS/C(N)=N/N=C/c1ccc([N+](=O)[O-])cc1 -16.9%, CC[C@H](CN(C)C)C(=O)c1ccco1 -7.24% [at 11.4 µM], COc1ccc(C)cc1NC(=O)c1cc2cc3ccc(C)cc3nc2o1 -12.1%, O=C1C(=O)c2ccccc2C(O)=C1C(CCc1ccccc1)C1=C(O)c2ccccc2C(=O)C1=O -5.65% [at 11.4 µM], Cc1nc(Sc2ccccc2)c(C#N)cc1-c1ccccc1 -21.7%, N#Cc1ccc(-c2ccc(F)cc2)nc1Oc1ccc(Cl)c(Cl)c1 -17.9%

AC50, inactive:
COC(=O)c1cc(=O)n(C2CC2)c(=NC2CC2)s1, COCC(=O)N1CCC[C@@]2(CCN(c3ncccn3)C2)C1

AC50, active:
COc1ccccc1NC(=O)c1nn(-c2cccc(C(F)(F)F)c2)ccc1=O 20 µM, O=c1c(CCc2ccccc2)nc2cncnc2n1Cc1ccccc1Cl 15.8 µM, Cc1ccc(-c2ccc(=O)n(CC(=O)N3CCN(c4cccc(C)c4)C(C)C3)n2)cc1 (configuration not stated) 14.1 µM, COc1ccccc1-c1ccc2ncnc(NCCN3CCOCC3)c2c1 7.94 µM, CSc1nsc(SC)c1C(=O)Nc1ccc(C)cc1 7.94 µM, COc1cccc(-c2ccc3ncnc(NC4CC4)c3c2)c1 2 µM, Nc1ccccc1SCc1csc(-c2ccc(Cl)cc2)n1 1 µM, CN1CCN(CCC=C2c3ccccc3Sc3ccc(S(=O)(=O)N(C)C)cc32)CC1 12.6 µM, C=CCSc1nc(NC)c2sccc2n1 25.1 µM, Cc1cccc(Oc2coc3cc(OC(=O)c4cccs4)ccc3c2=O)c1 11.2 µM, C[C@H]1C2=C3C(CC[C@H]4C(OCc5ccc(F)cc5C(F)(F)F)OC[C@](C)([C@@H]34)N(C(=O)OC(C)(C)C)C2)C(CO)C1CO (some centres not stated) 15.8 µM, c1ccc(Nc2ncncc2-c2ccc3c(c2)OCO3)cc1 0.794 µM, N#Cc1cccc(-c2nccc(-n3ccnc3)n2)c1 2.51 µM, CN=c1nc(-c2ccccc2)n(-c2ccccc2)s1 31.6 µM, O=C(CSc1nnc(CNc2ccc(F)cc2)o1)N1c2ccccc2Sc2ccccc21 7.08 µM, C[C@H](CO)NC(=O)[C@@H]1C[C@H]1[C@@H](NP(=O)(c1ccccc1)c1ccccc1)c1ccccc1 12.6 µM, COc1ccc(Nc2ncc3c(n2)CC(c2ccc(C)cc2)CC3=O)cc1 (configuration not stated) 8.91 µM, CCN1CC=C2C(C#N)=C(N)C(C#N)(C#N)[C@H](c3ccoc3)[C@H]2C1 11.2 µM, CC1CCCC(C)N1C(=O)C1CC(c2ccc(F)cc2)=NO1 (configuration not stated) 11.2 µM, CCOC(=O)Nc1ccc2c(c1)OCO2 14.1 µM, CC1Cc2ccccc2N1C(=O)C1CCCCN1S(=O)(=O)c1ccccc1 (configuration not stated) 7.94 µM, COc1ccc(CCCC(=O)NC2CCCCC2)cc1 20 µM, O=C(Nc1cccc2[nH]ncc12)c1ccc(F)cc1 15.8 µM, CCOC(=O)C1=C(CN2c3ccccc3CC2C)NC(=O)NC1c1ccccc1 (configuration not stated) 15.8 µM, COc1ccc(Oc2ncc3nc(-c4cccs4)c(=O)n(C)c3n2)cc1 3.98 µM, C=CC(=O)NC(C)(C)Cc1ccccc1 15.8 µM, Cc1ccc(-c2cc(-c3nnc(SCC(=O)NC(C)C(C)C)n3N)c3ccccc3n2)cc1 (configuration not stated) 14.1 µM, O=C(c1cccc(F)c1)N1CCC2(CCCN(Cc3cc(C(F)(F)F)cc(C(F)(F)F)c3)C2)CC1 10 µM, COc1ccc(-n2nnnc2SCC(=O)Nc2ccccc2)cc1 14.1 µM, CC(C)N1CCN(c2ccncc2S(=O)(=O)N2CCCCC2)CC1 3.16 µM, CCOC(=O)c1c(C)nc2c(c1-c1ccc(OC)cc1)C(=O)CC(C)(C)C2 10 µM, O=C(c1ccncc1)N1CCC2(CCCN(C(c3ccccc3)c3ccccc3)C2)CC1 1 µM, Cn1c(SCc2nnc(-c3ccc(F)cc3)o2)nnc1C1COc2ccccc2O1 (configuration not stated) 14.1 µM, CCCCC1(C)NC(=O)c2c(C)sc(C(=O)OCC)c2N1 (configuration not stated) 17.8 µM, O=C(NCC1CCCO1)C(c1cccnc1)N(C(=O)Cc1cccs1)c1ccccc1 (configuration not stated) 3.98 µM, COCCn1c(=O)c(-c2cn(C)c3ccccc23)nc2cnc(N3CCNCC3)nc21 25.1 µM, c1ccc(CNc2nc(-c3ccc4c(c3)OCO4)nc3ccccc23)cc1 1 µM, COc1cc(C(=O)NCc2cccc3ccccc23)cc(Cl)c1OC 10 µM, CC1Cc2ccccc2N1C(=O)Cn1c(=O)cc(O)c2ccccc21 (configuration not stated) 25.1 µM, COc1ccc(Cn2c(SCc3ccccc3C)nc3cc(OC)c(OC)cc3c2=N)cc1 8.91 µM, Cc1cccc(NC(=O)c2cccc(N3C(=O)C4C5CCC(C5)C4C3=O)c2)c1C (configuration not stated) 11.2 µM, COc1ccccc1CNc1ncnc2ccc(-c3cccc(NS(C)(=O)=O)c3)cc12 3.16 µM, Cc1ccc(S(=O)(=O)N2CCN(Cc3ccccc3C(F)(F)F)CC2)cc1 8.91 µM
